64 compounds from PubChem BioAssay AID651640 (Broad Institute, 2012) can be followed below.

About 6,000 (1.7%) of roughly 350,000 compounds were called active. Not shown: some 5% with an inconclusive outcome. Rule as the data show it: active = CPE inhibition above about 20% (passing the limit was not always enough); inconclusive = no clear call, values can overlap the other calls; tested in BHK-21 cells. For the sample, actives were picked, then their nearest neighbours and some compounds at random.

The nature of this assay: inhibitors of DENV2 cytopathic effect, primary screen, cell-based, plate reader, single concentration (AID 651640).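 Also: 0% = median of neutral control wells and 100% = median of positive control wells.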 The following applies: DENV2-infected cells, cytopathic effect rescue, at 9.99 µM, hits give high values.
`C[C@H]1CN([C@@H](C)CO)S(=O)(=O)c2ccc(C#Cc3ccncc3)cc2O[C@@H]1CN(C)C(=O)Nc1ccc2c(c1)OCO2`: the CPE inhibition was 13.3% (inactive). Turning to `Cc1ccccc1-c1ccc2c(c1)O[C@@H](CN(C)Cc1ccc(C(=O)O)cc1)[C@H](C)CN([C@H](C)CO)S2(=O)=O`, the CPE inhibition was 0.324% (inactive).

In the case of `CO[C@H]1CN(C)C(=O)c2ccc(NC(=O)C3CC3)cc2OC[C@@H](C)N(C(=O)CN2CCOCC2)C[C@H]1C`, the CPE inhibition is 41.3% (active). Regarding `CN1CCN(C(=O)C[C@@H]2CC[C@@H]3[C@@H](COc4ccc(NC(=O)c5ccc(F)c(F)c5)cc4C(=O)N3C)O2)CC1`, the CPE inhibition is -5.7% (inactive). `COc1cccc(-c2ccc3n(c2=O)C[C@H]2[C@H](CO)[C@@H](C(=O)N4CCCCC4)N(C)[C@@H]32)c1`: the CPE inhibition is 5.67% (inactive). To `COCC#Cc1cnc2c(c1)C(=O)N([C@H](C)CO)C[C@H](C)[C@H](CN(C)C(=O)Cc1cccnc1)O2` belongs -4.96% (inactive).

On to `O=C(Nc1nnc(-c2ccccc2)o1)c1cc(-c2cccs2)nc2ccccc12`, for which the CPE inhibition was -13.1% (inactive). With `C[C@@H]1CN([C@@H](C)CO)C(=O)c2cc(NC(=O)Cn3cnnn3)ccc2O[C@H]1CN(C)Cc1ccc(C(F)(F)F)cc1`, the CPE inhibition was -5.69% (inactive).

With `O=C(Nc1ccc(-c2ccccc2)cc1)[C@@H]1[C@@H](CO)[C@@H]2Cn3c(cccc3=O)[C@H]1N2Cc1ccncc1`, the CPE inhibition was -0.731% (inactive). With `COCCN(C[C@H]1[C@H](c2ccccc2)[C@@H](CO)N1C(C)=O)C(=O)c1cccnc1`, the CPE inhibition is -2.67% (inactive). For `C[C@@H]1CN([C@H](C)CO)S(=O)(=O)c2ccc(C#CCC3CCCC3)cc2O[C@H]1CN(C)C(=O)CC1CC1`, the CPE inhibition was 9.35% (inactive). As to `CC1(C)CN(Cc2cccnc2)C(=O)[C@H]1CC(=O)Nc1ccc(Br)cc1`, the CPE inhibition was 30.1% (active). Turning to `COc1ccc2c3c(n(C)c2c1)[C@@H](CO)N(C)CC31CN(CC2CC2)C1`, the CPE inhibition is -0.913% (inactive). For `O=C(c1ccccc1F)N1C[C@H]2[C@@H](c3ccccc31)[C@@H](CO)N2C(=O)c1ccc(F)cc1` the value was -13.2% (inactive); for `COc1ccc(S(=O)(=O)Nc2ccc3c(c2)CC(=O)N([C@H](C)CO)C[C@H](C)[C@H](CN(C)C(=O)Nc2ccccc2)O3)cc1`, -6.98% (inactive). In the case of `C[C@@H]1CN([C@H](C)CO)S(=O)(=O)c2ccc(Br)cc2O[C@@H]1CN(C)Cc1cncnc1`, the CPE inhibition was 19.1% (inactive).

As for `O=S(=O)(c1ccc(F)cc1)N1CCCCN2[C@H](CO)[C@@H](c3ccc(C#CC4CCCC4)cc3)[C@H]2C1`, the CPE inhibition was -3.13% (inactive). As to `CN(C)C(=O)C[C@@H]1C=C[C@H](NC(=O)Nc2cccc(F)c2)[C@H](CO)O1`, the CPE inhibition is -10% (inactive). As to `O=C(NC[C@@H]1[C@@H](c2ccccc2)[C@H](CO)N1C(=O)Cc1cccnc1)C1CC1`, the CPE inhibition was -4.58% (inactive). As for `O=C(NCc1ccncc1)c1cccc(NS(=O)(=O)c2ccc(F)c(F)c2)c1`, the CPE inhibition was 41.4% (active). For `COc1ccc(CCNC(=S)N2CCN(S(=O)(=O)c3ccc(F)cc3)CC2)cc1` the value was 53.1% (active); for `COc1ccccc1NC(=O)N1C[C@@H]2[C@H](c3ccccc31)[C@H](CO)N2CC1CCOCC1`, 16.7% (inactive). For the compound `CN1CCN(C(=O)C[C@H]2CC[C@H]3[C@@H](COC[C@H](O)CN3CC3CCOCC3)O2)CC1`, the CPE inhibition was -5% (inactive).

On to `C[C@@H]1CCCCO[C@H](CN(C)C(=O)Cc2ccccc2)[C@H](C)CN([C@@H](C)CO)C(=O)c2cc(NS(=O)(=O)c3ccc(F)cc3)ccc2O1`, for which the CPE inhibition is -10.6% (inactive). `O=C(NCC[C@H]1CC[C@@H](NC(=O)C2CC2)[C@H](CO)O1)c1ccc(F)cc1`: the CPE inhibition was -2.58% (inactive). To `C[C@@H]1CCCCO[C@H](CN(C)C(=O)NC2CCCCC2)[C@H](C)CN([C@@H](C)CO)C(=O)c2cc(NC(=O)Nc3ccc(F)cc3)ccc2O1` belongs 3.1% (inactive); to `O=C(C[C@H]1CC[C@@H]2[C@H](COC[C@H](O)CN2S(=O)(=O)c2ccc(F)cc2)O1)NCCN1CCCCC1`, -7.98% (inactive); to `O=S(=O)(c1ccccc1)N1CCCCN2[C@@H](CO)[C@H](c3ccc(C#Cc4cccnc4)cc3)[C@@H]2C1`, 17.6% (inactive). Consider `Cc1ccccc1S(=O)(=O)N1[C@@H](c2cccc(Cl)c2)C(C(=O)OC(C)(C)C)=CC[C@H]1c1ccc(Cl)cc1`, for which the CPE inhibition is -8.63% (inactive). Take `COCC(=O)Nc1ccc2c(c1)C(=O)N(C)C[C@@H](OC)[C@@H](C)CN(C(=O)c1ccccc1)[C@@H](C)CO2`: the CPE inhibition was 0.375% (inactive). On to `O=C(C[C@H]1CC[C@H]2[C@@H](COC[C@H](O)CN2C(=O)Nc2ccc(Cl)cc2)O1)NCC1CC1`, for which the CPE inhibition is 85.5% (active). Regarding `O=C(Cc1ccncc1)N[C@@H]1CC[C@H](CCn2cc(-c3ccccc3F)nn2)O[C@H]1CO`, the CPE inhibition is 2.31% (inactive). Turning to `C[C@@H]1CCCCO[C@H](CN(C)C(=O)CCC(F)(F)F)[C@H](C)CN([C@H](C)CO)C(=O)c2cc(NC(=O)NC3CCCCC3)ccc2O1`, the CPE inhibition was 0.687% (inactive). With `CCC1(CC)NC(=O)N(Cc2nc3ccccc3s2)C1=O`, the CPE inhibition was -2.84% (inactive). As to `C[C@H](CO)N1C[C@H](C)[C@H](CN(C)Cc2cncnc2)Oc2cc(-c3ccccc3F)ccc2S1(=O)=O`, the CPE inhibition was -2.27% (inactive). With `C[C@@H]1CN([C@H](C)CO)C(=O)c2cccc(NC(=O)NC3CCCCC3)c2O[C@@H]1CN(C)CC1CCCCC1`, the CPE inhibition was -11% (inactive).

`CO[C@H]1CN(C)C(=O)c2ccc(NC(=O)Nc3ccc(Cl)cc3)cc2OC[C@H](C)N(C(=O)Nc2c(C)noc2C)C[C@@H]1C`: the CPE inhibition was 1.51% (inactive). Consider `O=C(NCc1ccccc1)[C@H]1CCCN1C(=O)[C@H]1CCCN1C(=O)c1cc(F)cc(F)c1`, for which the CPE inhibition was -4.56% (inactive). As to `CC(C)(C)[S@](=O)N1Cc2cc(C(=O)N3CCCCC3)nc(-c3cccc(Br)c3)c2[C@@H]1CCO`, the CPE inhibition was 41.3% (active). For `O=S1(=O)CCOC[C@H](CC2CCCCC2)N1Cc1ccc(F)cc1`, the CPE inhibition is 3.12% (inactive). For `COc1cccc(NC(=O)CN(C)C(=O)/C=C/c2cn(-c3ccccc3)nc2-c2cccs2)c1` the value was -12.9% (inactive); for `CS(=O)(=O)N1[C@H](C#N)[C@H](c2ccc(C#CC3CC3)cc2)[C@H]1CO`, 4.72% (inactive).

Regarding `OC[C@H]1[C@H](c2ccc(-c3ccccc3F)cc2)[C@H]2CN(Cc3cncnc3)CCCCN21`, the CPE inhibition is 45.6% (active). With `C/C=C/c1ccc2c(c1)O[C@H](CN(C)C(C)=O)[C@H](C)CN([C@H](C)CO)S2(=O)=O`, the CPE inhibition was -7.9% (inactive). Regarding `C[C@@H]1CN([C@H](C)CO)S(=O)(=O)c2ccc(C#C[C@@H](C)O)cc2O[C@H]1CN(C)C(=O)CC1CC1`, the CPE inhibition was -1.93% (inactive).

Regarding `CCCNC(=O)N1C[C@@H](O)COC[C@H]2O[C@@H](CC(=O)NCCCN3CCOCC3)CC[C@@H]21`, the CPE inhibition was -1.62% (inactive).

For the compound `Cc1ccc2cc(C)c(N3CCN(c4ccc(F)cc4)CC3)nc2c1`, the CPE inhibition was -3.88% (inactive). Take `C[C@H]1CN([C@@H](C)CO)C(=O)c2cc(-c3ccccc3F)cnc2O[C@@H]1CN(C)C`: the CPE inhibition was -7.94% (inactive).

For `C[C@@H]1CN([C@H](C)CO)C(=O)c2cc(N(C)C)ccc2O[C@@H]1CN(C)S(=O)(=O)c1cn(C)cn1`, the CPE inhibition was 70.9% (active). With `COc1ccc(-c2ccccc2[C@H]2[C@@H](CO)N(C(=O)C3CCC3)[C@H]2C#N)cc1`, the CPE inhibition is 70.3% (active). Take `CO[C@H]1CN(C)C(=O)c2cc(NC(=O)c3nc4ccccc4s3)ccc2OC[C@H](C)N(Cc2cccnc2)C[C@@H]1C`: the CPE inhibition was 21.1% (active).

Turning to `CCC(=O)N1C[C@H](C)[C@H](OC)CN(C)C(=O)c2ccc(NC(=O)Nc3ccccc3)cc2OC[C@H]1C`, the CPE inhibition was -7.71% (inactive).

`C[C@@H]1CN([C@H](C)CO)C(=O)c2cc(-c3ccc(C#N)cc3)cnc2O[C@@H]1CN(C)C(=O)Nc1ccccc1`: the CPE inhibition is -5.47% (inactive).

On to `CCc1ccc2c(c1)NC(=O)C2(C)Cc1ccc(OC(F)(F)F)cc1` (centres undefined), for which the CPE inhibition was 48.3% (active). For `Cc1ccc(N2CC(C(=O)N3CCC4(CC3)CC(=O)c3ccccc3O4)CC2=O)cc1C` (centres undefined) the value was -6.93% (inactive); for `CCCC#Cc1ccc([C@@H]2[C@@H](C#N)N(C(=O)C3CCC3)[C@H]2CO)cc1`, -3.76% (inactive); for `N#C[C@H]1[C@@H](c2ccccc2-c2ccccc2F)[C@@H](CO)N1C(=O)C1CCC1`, -1.39% (inactive). For the compound `C[C@@H]1CN([C@@H](C)CO)C(=O)c2cc(NC(=O)Nc3cccc4ccccc34)ccc2O[C@H]1CN(C)Cc1ccc(Oc2ccccc2)cc1`, the CPE inhibition is 29.3% (active). For the compound `COc1ccc(C#Cc2cccc(-c3nc(C(=O)O)cc4c3[C@@H](CCO)N(S(=O)C(C)(C)C)C4)c2)cc1OC` (some centres undefined), the CPE inhibition was 0.722% (inactive). Turning to `C[C@@H]1CN([C@@H](C)CO)C(=O)c2cc(NC(=O)Nc3cccc4ccccc34)ccc2O[C@@H]1CN(C)C(=O)NC1CCCCC1`, the CPE inhibition was -3.76% (inactive). As for `COc1ccc(S(=O)(=O)N(C)C[C@@H]2Oc3ccc(NC(=O)Cc4ccccc4)cc3CC(=O)N([C@@H](C)CO)C[C@H]2C)cc1`, the CPE inhibition is -3.88% (inactive).

For the compound `O=C(Cc1ccccc1)N1C[C@H]2[C@@H](c3ccccc31)[C@H](CO)N2C(=O)C1CCOCC1`, the CPE inhibition is 2% (inactive). `Cc1ccc(S(=O)(=O)N2C[C@@H](C)[C@]3(C2)[C@H](O)[C@H](OC(=O)NCc2ccccc2)C[C@H]2C(=O)N(c4ccccc4)C(=O)[C@H]23)cc1`: the CPE inhibition is 31.2% (active). Turning to `COCC(=O)N1[C@H](CO)[C@@H](c2ccccc2)[C@H]1CN(C)C(=O)c1ccncc1`, the CPE inhibition was -13.8% (inactive).
